{"source": "ChEMBL document CHEMBL4513216", "about": "“Probing the Open Global Health Chemical Diversity Library for Multistage-Active Starting Points for Next-Generation Antimalarials” (ACS Infect Dis, 2020)", "note": "The campaign covered roughly 69,000 compounds. About 8,600 (12%) showed an effect of 50% or more. For the sample, strong results were picked, then their nearest neighbours and some compounds at random.", "data": [{"tested_on": "Plasmodium berghei", "assay": "Screen against P. berghei liver stage (PbLuc), transformed with Luciferase, at 10uM", "format": "functional, HepG2", "conditions": "tested at 10 uM", "units": {"INHIBITION": "%"}, "values": [{"smiles": "CCOC1COC2(CCN(C(=O)c3cccc(C)n3)CC2)C1", "note": "(stereo not drawn)", "INHIBITION": 63.3}, {"smiles": "CCc1nc2c(c(C)c(C)n2Cc2cccnc2)c(N)c1C", "INHIBITION": 29.1}, {"smiles": "CCC(=O)N1CCN(C(=O)Nc2cccc(C#N)c2)[C@H]2CS(=O)(=O)C[C@H]21", "INHIBITION": -2.09}, {"smiles": "COC(=O)c1cccc2nc([C@H]3CCN(Cc4ccccc4F)C3)oc12", "INHIBITION": -61.5}, {"smiles": "CCC(NC(=O)C1CCN(S(C)(=O)=O)CC1)c1ccc(C)c(C)c1", "note": "(stereo not drawn)", "INHIBITION": 58.5}, {"smiles": "Cc1cc(-c2cc(N)c(=O)n(CC(=O)N3CCCC(C)C3)n2)c(C)o1", "note": "(stereo not drawn)", "INHIBITION": 22.35}, {"smiles": "CN1CC(c2ccccc2)CC12CCN(C(=O)c1ccc(Cl)cc1)CC2", "note": "(stereo not drawn)", "INHIBITION": 37.6}, {"smiles": "COc1ccc(CNC(=O)Nc2ccc(N3CCCC3)nc2)cc1O", "INHIBITION": 26.4}, {"smiles": "COCC(=O)N1CCN(Cc2csc(-c3ncccn3)n2)CC1", "INHIBITION": 38.9}, {"smiles": "CCOc1ccnc(N2CCCN(c3nc(C4CC4)ns3)CC2)n1", "INHIBITION": -75.5}, {"smiles": "Cn1cc(CN2CCOC(Cc3cccc(F)c3)C2)cn1", "note": "(stereo not drawn)", "INHIBITION": 36.8}, {"smiles": "Nc1cc(CCCNC(=O)NC2CCCC2)nn1-c1ccccc1", "INHIBITION": -26.2}, {"smiles": "O=C(C1CC1)N1CCC2(CC1)COCCN2Cc1ccc(F)cc1", "INHIBITION": 68.4}, {"smiles": "COc1ccccc1C(C)NC(=O)N1CCC(n2cncn2)CC1", "note": "(stereo not drawn)", "INHIBITION": 11.2}, {"smiles": "CSc1ccc(CNC(c2ccccc2F)c2nccn2C)cc1", "note": "(stereo not drawn)", "INHIBITION": -27.24}, {"smiles": "CCS(=O)(=O)N1CCC2(CC1)CC(CC(=O)NC1CC1)c1ccccc12", "note": "(stereo not drawn)", "INHIBITION": -5.22}, {"smiles": "Cn1nc2c(cc1=O)CN(Cc1nc(N)c3ccccc3n1)CC2", "INHIBITION": 57.7}, {"smiles": "COc1ccc(CNc2nc(C3CC3)nc3c(C)nn(C)c23)cc1", "INHIBITION": -26.1}, {"smiles": "Cn1nc(C(=O)N2CCOCC2)cc1C(=O)Nc1ccc(Cl)cc1Cl", "INHIBITION": -8.66}, {"smiles": "O=C(c1ccnc(C2CCNCC2)c1)N1CCCOCC1", "INHIBITION": 42.6}, {"smiles": "CN(Cc1ccncn1)C(=O)C1(Oc2ccc(Cl)cc2)CCNCC1", "INHIBITION": 53.3}, {"smiles": "COCCC(=O)N1CCOCC2(CCN(Cc3cccs3)C2)C1", "note": "(stereo not drawn)", "INHIBITION": -5.31}, {"smiles": "O[C@@H]1CC(CNCc2ccc(F)cc2)(COc2cccnc2)C[C@@H]1O", "note": "(stereo partly drawn)", "INHIBITION": 38.1}, {"smiles": "COc1ccccc1CC1CCCN(CCC#N)C1", "note": "(stereo not drawn)", "INHIBITION": 9.32}, {"smiles": "CC(C)c1ccc(C(O)CN2CCN(Cc3nccn3C)CC2)cc1", "note": "(stereo not drawn)", "INHIBITION": -65.3}, {"smiles": "Cn1cc(CN2CCc3ccc(=O)n(CC4CC4)c3CC2)cn1", "INHIBITION": 89.1}, {"smiles": "Cn1ncc(N2CCOC(CCNC(=O)CO)C2)cc1=O", "note": "(stereo not drawn)", "INHIBITION": 25.8}, {"smiles": "O=S(=O)(Cc1ccc(F)cc1)NCCc1nnc2n1CCC2", "INHIBITION": 30.5}, {"smiles": "CCc1[nH]c2c(CNc3cncc(C(=O)N(C)C)n3)cc(F)cc2c1C", "INHIBITION": 47.2}, {"smiles": "O=C(Cn1c(C(F)F)cc2cccnc21)NC1CCCC1", "INHIBITION": 22}, {"smiles": "CC(C)CC(=O)N1C[C@@H]2CCN(c3cnccn3)C[C@@H]2C1", "INHIBITION": 3.81}, {"smiles": "Cc1nc(CSCCC(=O)NCCNC(=O)OC(C)(C)C)cs1", "INHIBITION": -30.7}, {"smiles": "Cc1ccccc1C1(CNc2nnc(C)c(C)c2C#N)CCOCC1", "INHIBITION": 17.4}, {"smiles": "Cc1cc(Cc2ccc(S(=O)(=O)N3CCSCC3)cc2)c(=O)[nH]n1", "INHIBITION": 13.2}, {"smiles": "O=c1[nH]nc(-c2cccs2)c2sc(N3CCOCC3)nc12", "INHIBITION": -29.5}, {"smiles": "Cc1cccn2c(=O)cc(CN3CCCC3Cn3cncn3)nc12", "note": "(stereo not drawn)", "INHIBITION": -30.7}, {"smiles": "CCOC(=O)CC(C)Nc1nc(C2CCCC2)nc2c1cnn2C", "note": "(stereo not drawn)", "INHIBITION": 61}, {"smiles": "CCn1cc(CN2CCCN(C(=O)CCc3nccs3)CC2)cn1", "INHIBITION": 1.78}, {"smiles": "Cn1ccnc1C(=O)NCc1cc(=O)n2c(n1)CN(CC1CC1)CCC2", "INHIBITION": 4.02}, {"smiles": "Cn1cc(C2=CCN(CCCOc3ccc(C(N)=O)cc3)CC2)cn1", "INHIBITION": 53.9}, {"smiles": "Cc1ccccc1CN1CCCC1c1cccc(Nc2nccs2)n1", "note": "(stereo not drawn)", "INHIBITION": 71.8}, {"smiles": "CCCc1nc(N2CCCC3(CCNC3)C2)c2cnn(C)c2n1", "note": "(stereo not drawn)", "INHIBITION": 47.1}, {"smiles": "COc1cccc(-c2ccc(CNC(=O)c3ccc(=O)n(C)c3)cc2)c1", "INHIBITION": 72.3}, {"smiles": "CSCC(C)(O)CNc1cccc(F)c1C#N", "note": "(stereo not drawn)", "INHIBITION": 56.5}, {"smiles": "Cc1cnn(CC2CCCN2C(=O)CN(C)C2CC2)c1", "note": "(stereo not drawn)", "INHIBITION": 29.7}, {"smiles": "CC(C)C(=O)N1CCN(C(=O)c2cscn2)[C@H]2CS(=O)(=O)C[C@H]21", "INHIBITION": 26.8}, {"smiles": "Cc1cccc(C(=O)N2CCCSCC2CN2CCCC2)c1", "note": "(stereo not drawn)", "INHIBITION": -19.7}, {"smiles": "CCn1nc(CNC(=O)C2CCCN(CC(N)=O)C2)c2ccccc21", "note": "(stereo not drawn)", "INHIBITION": 67.2}, {"smiles": "CNC(=O)CN(C(=O)c1ccccc1)[C@H]1C[C@H]2CCOC[C@H]2C1", "INHIBITION": 8.61}, {"smiles": "CCc1nc(C)sc1CN1C[C@@H](C)[C@@](C)(O)C1", "INHIBITION": 14.9}, {"smiles": "COCC1CN(Cc2ccc(C)o2)Cc2cn(C)nc21", "note": "(stereo not drawn)", "INHIBITION": 29.7}, {"smiles": "COC(=O)c1cccc(C(=O)N2CCN(c3cc(Cl)ccc3C)CC2)n1", "INHIBITION": 66.4}, {"smiles": "CCN(Cc1cccs1)C(=O)c1ccc(=O)n(C)c1", "INHIBITION": 28.7}]}]}
